# ± gives the standard deviation of the averaged measurements.
# How the values were obtained:
# Settings in all cases: concentration: 10 µM; 24 h
# HCC1569 [1] = assay: cell number relative to DMSO (% of DMSO); higher = more cells (less growth inhibition / toxicity)
# How it was run: (§1)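 H1.0 nuclear intensity or cell number is stated as percent of the plate control, based on the median of replicates, and HCC1569 values were smoothed for positional effects. These came from HCC1569 and TDF cells treated with compounds at 10 µM for 24 h at 37 °C in triplicate, then fixed in 3.7% formaldehyde and stained with a rabbit anti-H1.0 antibody, an AlexaFluor 647 secondary and DAPI.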
# TDF [2] = assay: as above
# How it was run: as §1
# TDF [3] = assay: H1.0 immunofluorescence intensity relative to DMSO (% of DMSO); higher = stronger H1.0 induction, active = 120 or more
# How it was run: as §1
# HCC1569 [4] = assay: H1.0 immunofluorescence intensity relative to DMSO (% of DMSO); higher = stronger H1.0 induction, active = 140 or more
# How it was run: as §1
# 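Wherever H1.0 immunofluorescence intensity relative to DMSO is given: TDF is a line of transformed human dermal fibroblasts of mesenchymal origin.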
# 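Wherever cell number relative to DMSO is given: TDF denotes transformed human dermal fibroblasts of mesenchymal origin.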
SMILES,cell number (HCC1569 [1]),cell number (TDF [2]),H1.0 immunofluorescence intensity (TDF [3]),H1.0 immunofluorescence intensity (HCC1569 [4])
CCCCCCCCCCCCCCC(=O)O [Pentadecanoic acid],99,92.6,105 (inactive),107 (inactive)
CC12CCC(=O)C=C1CCC1C2C(O)CC2(C)C(C(=O)CO)CCC12 (configuration not stated) [Corticosterone],101 ± 2.6,103.3 ± 0.6,92.8 (inactive),100 (inactive)
CN1CCN(CCCCN2C(=O)CN(/N=C/c3ccc(-c4ccc(Cl)cc4)o3)C2=O)CC1.Cl.Cl,98.2,102,92.6 (inactive),115 (inactive)
CC1(C)CCCC(C)(C2CCC3(C)C2C(O)CC2C4(C)CCC(O)C(C)(C)C4C(O)CC23C)O1 (configuration not stated) [Panaxatriol],100,93.4,94.8 (inactive),99.6 (inactive)
COc1ccccc1OCC(O)CO (configuration not stated) [Guaifenesin],102,102,98 (inactive),116 (inactive)
Cl.NCCS [Cysteamine hydrochloride],101,99.7,91.2 (inactive),101 (inactive)
CCCC1CC(C(=O)NC(C(C)Cl)C2OC(SC)C(O)C(O)C2O)N(C)C1.Cl (configuration not stated) [Clindamycin.HCl],111,110,106 (inactive),91.3 (inactive)
CN(C)CC(C)(C)CNc1nn2c(-c3ccccc3)nnc2cc1C1CCC1,101,103,99.9 (inactive),92.2 (inactive)
CCC(=O)N1CCN(C(=O)c2ccccc2)CC1,106,111,94.2 (inactive),89.3 (inactive)
COc1ccccc1N1CCN(CCN2C(=O)CC3(CCCC3)CC2=O)CC1.Cl.Cl [BMY 7378 dihydrochloride],98.3,98.9,90.3 (inactive),89.9 (inactive)
Nc1ncn(C2OC(CO)C(O)C2O)c(=O)n1 (configuration not stated) [5-azacytidine],65.7,78,101 (inactive),150 (active)
C#CC1(O)CCC2C3CCC4=CC(=O)CCC4C3CCC21CC (configuration not stated) [Levonorgestrel],100,91.5,99.8 (inactive),98.5 (inactive)
O=C(O)c1cc(=O)c2ccc(Cl)cc2[nH]1 [7-Chlorokynurenic acid],96.9,105,92 (inactive),91 (inactive)
"CC(C)(CCCCCCCCCCC(C)(C)CC(=O)O)CC(=O)O [3,3,14,14-tetramethylhexadecanedioic acid]",102,97.7,96.6 (inactive),93.7 (inactive)
C=C1CCC2C(C)(CO)C(O)CCC2(C)C1CC=C1C(=O)OCC1O (configuration not stated) [Andrographolide],83.1,68.6,109 (inactive),113 (inactive)
CCCCCC=CCC(O)C=Cc1cccc(CC(O)CCCCO)n1 (configuration not stated),98.7 ± 2,108 ± 4.7,95.9 (inactive),113 (inactive)
COc1cc(CNC(=O)CCCCC=CC(C)C)ccc1O [Capsaicin],99 ± 1.3,99.2 ± 2.3,93.8 (inactive),95.8 (inactive)
"O=c1ccc2cc3ccoc3cc2o1 [7H-furo[3,2-g]chromen-7-one]",96.4,105,90.3 (inactive),93.5 (inactive)
C1COC(NC(C2CC2)C2CC2)=N1 [Rilmenidine hemifumarate],95.7,108,89.5 (inactive),107 (inactive)
Cn1c(=O)c2c(nc(C=Cc3cccc(Cl)c3)n2C)n(C)c1=O [8-(3-Chlorostyryl)caffeine],106,94.1,100 (inactive),99.1 (inactive)
Cc1ccc(NC(=O)c2ccc(CN3CCN(C)CC3)cc2)cc1Nc1nccc(-c2cccnc2)n1 [Imatinib],101,101,107 (inactive),103 (inactive)
NC(=O)c1cccc(-c2cc(Nc3ccc(OC(F)(F)F)cc3)ncn2)c1 [Bcr-abl Inhibitor],89.5,92.8,98.5 (inactive),124 (inactive)
CNc1cc(NS(=O)(=O)c2ccc(N)cc2)nc(NC)n1.Cl.Cl [Ro 04-6790 dihydrochoride],107,108,98.7 (inactive),84.4 (inactive)
O=C1c2c(O)cc(O)cc2OC(c2ccc(O)c(O)c2)C1O (racemic),108,109,87.5 (inactive),103 (inactive)
NC(=O)Nc1sc(-c2ccc(F)cc2)cc1C(N)=O,75.6,60.6,96.3 (inactive),177 (active)
Cc1ccc(C(=O)c2cc(O)c(O)c([N+](=O)[O-])c2)cc1 [Tolcapone],101,92.1,93.3 (inactive),112 (inactive)
O=c1c(O)c(-c2ccc(O)cc2)oc2cc(O)cc(O)c12 [Kaempferol],98.4,93.9,93.5 (inactive),115 (inactive)

SMILES,cell number (HCC1569 [1]),cell number (TDF [2]),H1.0 immunofluorescence intensity (TDF [3]),H1.0 immunofluorescence intensity (HCC1569 [4])
O=C(NO)c1cccc(C(=O)NCCc2ccccc2)c1 [N1-hydroxy-N3-phenethylisophthalamide],105,88,90.4 (inactive),101 (inactive)
COc1ccc2cc(CCC(C)=O)ccc2c1 [Nabumetone],107,97.4,93.8 (inactive),111 (inactive)
O=c1ccc2cc(O)c(O)cc2o1 [Esculetin],101,94.7,99.6 (inactive),101 (inactive)
O=C(O)CNC(=O)C(=O)O [2-(carboxymethylamino)-2-oxoacetic acid],103,92.4,93.7 (inactive),83.7 (inactive)
O=C(O)c1cc(-c2ccc(F)cc2F)ccc1O [Diflunisal],102,100,96.1 (inactive),115 (inactive)
Cc1c(C)c2c(c(C)c1OC(=O)CCC(=O)O)CCC(C)(CCCC(C)CCCC(C)CCCC(C)C)O2 (configuration not stated) [Tocopherol succinate],98.1,109,94.4 (inactive),102 (inactive)
CCCCCC(=O)C=CC=CCC=CCC=CCCCC(=O)O [15-Ketoeicosatetraenoic acid],99.5,102,94 (inactive),86.9 (inactive)
CCn1cc(C(=O)O)c(=O)c2cc(F)c(N3CCNCC3)nc21 [Enoxacin],105,91.3,98.8 (inactive),106 (inactive)
CC12CCC(=O)C=C1CCC1C2CCC2(C)C1CCC2(O)C(=O)CO (configuration not stated) [Cortexolone],98.2,99.3,90.2 (inactive),96.2 (inactive)
CC1=NC(=NNc2ccc(S(=O)(=O)[O-])cc2S(=O)(=O)[O-])C(COP(=O)([O-])[O-])=C(C=O)C1=O.[Na+].[Na+].[Na+].[Na+],102,103,90.1 (inactive),97.3 (inactive)
CC(C)(C#N)c1ccc(N2C(=O)OCc3cnc4ccc(-c5cnc6ccccc6c5)cc4c32)cc1,59.8,44.1,101 (inactive),206 (active)
CCCCCCCCCCCCCCCC(O)C(N)CO (configuration not stated) [Dihydrosphingosine],102,94.5,98.8 (inactive),106 (inactive)
O=C1CC(c2ccc(O)cc2)Oc2cc(OC3OC(CO)C(O)C(O)C3O)cc(O)c21 (configuration not stated) [Narigenin-7-O-glucoside],101,103,97.8 (inactive),86.5 (inactive)
CCCCCCCCCCCCCCCCOP(=O)([O-])OCC[N+](C)(C)C [Miltefosine],97.1,109,92.7 (inactive),113 (inactive)
OCC(CO)(CO)NCC(O)Cn1c2ccc(Cl)cc2c2cc(Cl)ccc21 (configuration not stated),74.3,76.8,125 (active),168 (active)
O=C(/C=C/c1cccnc1)NCCCCC1CCN(C(=O)c2ccccc2)CC1,106,107,98.9 (inactive),90.3 (inactive)
CN(C)CCCC1(c2ccc(F)cc2)OCc2cc(C#N)ccc21 (configuration not stated) [Citalopram],103,114,91.3 (inactive),100 (inactive)
"CCCCCC(O)C=CC1C(O)CC(O)C1CC=CCCCC(=O)O (configuration not stated) [9a,11b Prostaglandin F2]",106,99.4,94.2 (inactive),101 (inactive)
CCCCCC(O)CCCC(=O)[O-].[Na+] (configuration not stated) [5-hydroxydecanoic acid sodium],99.5,96,99.5 (inactive),114 (inactive)
Ic1cccc(CSc2nnc(-c3ccncc3)o2)c1 [GSK-3b Inhibitor II],93.5,106,102 (inactive),117 (inactive)
CC(=O)C1CCC2C3CCC4=CC(=O)CCC4(C)C3CCC12C (configuration not stated) [Progesterone],101.3 ± 0.57,99.1 ± 7.3,95.9 (inactive),102 (inactive)
O=C1Cc2c([nH]c3ccc(Br)cc23)-c2ccccc2N1 [Kenpaulone],73.4,97.7,89.8 (inactive),83.4 (inactive)
Cn1c(=O)c2c(ncn2CC2OCCO2)n(C)c1=O [Doxofylline],103,106,105 (inactive),104 (inactive)
"Nc1ccc2c3c(cccc13)C(=O)NC2=O [4-Amino-1,8-naphthalimide]",94.1,77.8,104 (inactive),150 (active)
COc1ccc(CCN(C)CCc2ccc(OC)c(OC)c2)cc1OC.Cl [YS-035 hydrochloride],99.4,108,96.6 (inactive),98.3 (inactive)
"COC1C=CC=C(C)C(=O)NC2=CC(=O)C=C(C2=O)C(OC)C(C)CC(OC)C(OC)C(C)C=C(C)C1OC(N)=O (configuration not stated) [Herbimycin A, Streptomyces sp.]",62.4,54.7,88.3 (inactive),180 (active)

# — the supplement of paper PMC7156485
